Screening results deposited in PubChem BioAssay by National Center for Advancing Translational Sciences (NCATS).
ELG1 genotox = induces genotoxicity in HEK293T cells with luciferase-tagged ELG1; HEK293T ELG1-luciferase reporter, luminescence, 16 h; Potency, µM (top dose mostly 46 µM), without a hit: at the highest dose activity change, positive = activation, actives largely listed as activators; 330,000 tested, 1.3% active; AID 504466; also: % of control where 0% means no effect; nearly all actives have a fitted effect of over 60% in size
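Genotoxicity was scored as increased ELG1-luciferase reporter signal, measured by ONE-Glo luminescence (30 min, room temperature). Compound or vehicle exposure of the HEK293T reporter cells lasted 16 hr at 37°C.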
Rab9 promoter act = activates the Rab9 promoter; Potency, µM (series often up to 9.22 µM), inactives show top-dose activation, negative = inhibition, hits mostly activators; 320,000 tested, 2.8% active; Huh7 Rab9 promoter-luciferase reporter, luminescence, 24 h; also: % of control where 0% means no effect; nearly all actives have a fitted effect of over 60% in size
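Quantitative HTS format; Huh7 Rab9-luciferase reporter cells (1500/well) receive compound 2 h post-plating, incubate 24 h at 37 °C, then get luciferase reagent for 10 min before luminescence reading.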
FLuc modulator = inhibits or activates purified firefly luciferase, miR-21 counter-screen; AID 588342; Potency, µM (series often up to 57.5 µM), for inactives: at the highest dose activity change, negative = inhibition, hits mostly inhibitors; purified FLuc, Km substrates, luminescence inhibition; 360,000 tested, 6.9% active;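 also: plate controls were vehicle for no effect and reference inhibitor for full effect; nearly all actives have a fitted effect of over 55% in size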
Target sequence (P08659 whole entry, looked up): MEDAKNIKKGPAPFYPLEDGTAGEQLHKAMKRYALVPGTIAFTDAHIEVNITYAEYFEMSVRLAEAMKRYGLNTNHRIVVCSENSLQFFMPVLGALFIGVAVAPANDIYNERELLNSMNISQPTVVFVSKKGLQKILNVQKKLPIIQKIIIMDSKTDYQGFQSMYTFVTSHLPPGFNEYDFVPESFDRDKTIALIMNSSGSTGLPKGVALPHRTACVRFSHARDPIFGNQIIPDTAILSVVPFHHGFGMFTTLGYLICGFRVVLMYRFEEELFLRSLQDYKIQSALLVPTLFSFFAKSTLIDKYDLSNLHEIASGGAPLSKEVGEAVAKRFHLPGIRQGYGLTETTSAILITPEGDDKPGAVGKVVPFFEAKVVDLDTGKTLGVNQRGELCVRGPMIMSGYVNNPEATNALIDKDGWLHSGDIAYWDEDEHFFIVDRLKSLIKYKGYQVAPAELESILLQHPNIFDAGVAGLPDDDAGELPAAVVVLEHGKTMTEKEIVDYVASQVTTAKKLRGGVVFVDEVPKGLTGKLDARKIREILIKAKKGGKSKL
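Purified P. pyralis luciferase, 10 nM final, with Km-level 10 uM D-luciferin and 10 uM ATP in 50 mM Tris acetate pH 7.5, 10 mM Mg acetate, 0.01% Tween-20, 0.05% BSA; 6-point qHTS titration about 60 µM downward; luminescence read.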
SMN2 splice enh = SMN2 splice variant enhancement; HEK293 SMN2-luciferase splicing reporter, luminescence, 30-36 h; Potency, µM (highest dose often 46.1 µM), without a hit: top-dose activity change, positive = activation, usual class: activators; 210,000 tested, 2.8% active; also: % of control where 0% means no effect; nearly all actives have a fitted effect of over 55% in size
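HEK293 cells carry an SMN2 minigene-luciferase reporter in which exon 7 inclusion puts luciferase in frame. Cells were seeded at 2000 cells/well, attached for 10-12 hours, then exposed to compounds for 30-36 hours at 37C before ONE-Glo luminescence.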
ELG1 repair inh = inhibitors of ELG1-dependent DNA repair in HEK293T cells; HEK293T ELG1-luciferase reporter, luminescence, 16 h; DNA damage induced by 5-fluorouridine; 330,000 tested, 2.3% active; Potency, µM (doses to about 46.1 µM), for inactives: at the top dose activity change, negative = inhibition, actives largely listed as inhibitors; also: % is scaled to controls: 0 for no effect and ±100 for the full control effect; nearly all actives have a fitted effect of over 55% in size
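Reporter activity after DNA damage by 5-fluorouridine is monitored. Compound-treated cells incubate 16 hr at 37 °C, then ONE-Glo is added for 30 min before luminescence reading.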
NPC1 promoter act = NPC1 promoter activation; Huh7 NPC1 promoter luciferase reporter, 24 h; Potency, µM (doses to about 9.22 µM), inactives show at the highest dose activation, most hits filed as activators; 320,000 tested, 2.4% active; also: % of control where 0% means no effect; nearly all actives have a fitted effect of over 60% in size
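Stable NPC1-promoter luciferase Huh7 line; cpd (DMSO) 24 h, 37 °C, 5% CO2; Amplite luciferase reagent 10 min RT; luminescence readout. qHTS format.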
The depositor's hits bear a star; ? = inconclusive; . = no result shown; [ ] = remark or other dose. In the library only some 9.2% were active in any assay of this set; here they are far more common. Calls follow the shape of the dose curve; as a rule, active = well fitted curve in the direction sought with a large enough effect; inconclusive = small, poorly fitted or top-dose-only effect, or another doubt; inactive = no such curve, though single readings can be large; an effect the other way counts as inactive or inconclusive. Potency is read from the fitted curve at half-maximal effect.

SMILES	ELG1 genotox	Rab9 promoter act	FLuc modulator	SMN2 splice enh	ELG1 repair inh	NPC1 promoter act
COc1ccc(NC(=O)COc2ccc3c(c2)OCO3)cc1	-3%	11%	?	.	?	15%
CC1(C)Cc2c(sc(NC(=O)c3ccco3)c2C#N)CO1	?	3.2µM*	1.9µM*	?	?	1.6µM*
CCCCN(CC)C(=O)c1cc2c(=O)n3ccccc3nc2n1C	.	.	-6%	.	.	.
CC(C)c1nn2c(N)c(/C=C3\C=Nc4ccccc43)c(=O)nc2s1	4%	-6%	?	.	-17%	1%
Cc1ccc(-c2nc3cc(NC(=O)C(C)C)ccc3o2)cc1C	?	0.13µM*	0.27µM*	?	?	0.35µM*
COc1ccc(-c2nc(SCCOc3cc(C)ccc3C(C)C)n3[nH]c(=O)cc3n2)cc1	.	.	-9%	.	.	.
Cc1ccc(S(=O)(=O)N2CCc3cc(C(=O)Nc4c(C)cccc4C(C)C)ccc32)cc1	.	.	-2%	-12%	.	.
COc1ccc(-c2nc3ccccc3s2)cc1NC(=O)c1cccc([N+](=O)[O-])c1C	.	.	3.4µM*	11µM*	.	.
O=C(OCC(=O)c1c[nH]c2ccccc12)c1cccc([N+](=O)[O-])c1	11%	13%	17µM*	.	?	16%
COc1ccccc1CN1CC[C@@]2(CCCN(C(=O)c3ccco3)C2)C1	.	.	.	-12%	.	.
CCc1ccc(NC(=O)Nc2ccon2)cc1	?	2.5µM*	7.6µM*	.	?	2.2µM*
C/C=C\C=C\C(=O)N1CC2(CC(c3cccc(NC(=O)COc4ccc(Cl)cc4)c3)=NO2)C[C@H]1C(N)=O (stereo not given in full)	-4%	-3%	9.5µM*	.	?	-2%
Cc1ccc2nc(-c3cccnc3SCC(=O)N3c4ccccc4CC3C)[nH]c2c1 (stereo not given)	?	?	5.4µM*	14µM*	?	?
CCCOc1ccc(-c2cn3ccccc3n2)cc1	?	0.32µM*	0.38µM*	2.2µM*	?	?
COc1ccc(CNC(=O)C(c2ccco2)N(C(=O)Cc2cccs2)c2cccnc2)cc1 (stereo not given)	-9%	1%	2%	.	-17%	9%
CCCCc1nc2c(c3c1C[C@H](C)OC3)CN(S(=O)(=O)c1ccc(NC(C)=O)cc1)CC2	.	.	.	-6%[9.22 µM]	.	.
CCCc1nc(NCC2CCCO2)c2nnn(Cc3ccccc3)c2n1 (stereo not given)	-4%	1%	0%	-19%	26µM*	-2%
COc1ccc(-c2c(C)nn3c(N4CCN(c5ccccc5)CC4)cc(C)nc23)cc1OC	.	.	-6%	11%	.	.
O=C(NC(=S)Nc1ccccc1N1CCN(C(=O)c2ccccc2)CC1)c1cccs1	9%	-8%	5%	.	?	-8%
C/C(=N\N1C(=O)c2ccccc2NC1c1ccccc1)c1ccccc1O (stereo not given)	4.6µM*	0.63µM*	3%	2.8µM*	?	?
Cc1ccc(NC(=O)c2nc[nH]c2C(=O)NCc2ccccc2)cc1	-4%	0%	0%	.	-25%	-1%
CCOc1ccc(C(=O)NCCCCNC(=O)c2ccc(OCC)cc2)cc1	?	?	?	.	?	3.5µM*
Cc1ccc(C(=O)Cn2nnc(-c3cccs3)n2)cc1	2%	3.2µM*	5.4µM*	.	15%	?
O=C(c1ccco1)N1CCN(c2ncnc3c2[nH]c2ccccc23)CC1	3%	0%	-7%	-33%	?	6%
O=C(CSc1nc2ccccc2s1)c1ccc(O)cc1O	10%	0%[1.84 µM]	13µM*	.	?	?
COc1cc(C(=O)Nc2nnc(S(=O)(=O)N(C)c3ccccc3)s2)cc(OC)c1OC	.	.	-12%	.	.	.
CCc1cc(C(=O)Cc2nc3ccccc3s2)c(O)cc1OCC(=O)O	2%	12%	21µM*	.	0%	2%
Cc1ccc(N2C(=O)CSC23C(=O)N(CC(=O)NCCc2ccccc2)c2ccccc23)cc1 (stereo not given)	.	.	-8%	.	.	.
CCOC(=O)C1CCCN(C(=O)Cn2nc(CC)n3c(cc4occc43)c2=O)C1 (stereo not given)	.	.	2%	-10%	.	.
CCOc1ccc(-c2ccc(NS(=O)(=O)c3cc(C)ccc3OC)cc2)nn1	.	.	0%	.	.	.
